According to PubChem BioAssay (EPA / NIEHS):
Several values for one entry are separate records, joined by “and”; a condition that tells them apart may be missing. Equal entries are not always repeated. Results filed as inconclusive are left out. Activity calls are given as the source filed them. The calls were made as follows, unless noted: active = hit-call score of the fitted dose curve at least 0.9, where 1 is the maximum; inconclusive = response in the unintended direction; inactive = score below 0.9.

Assays:
[1] = Tanguay_ZF_120hpf_EYE_legacy: (Legacy) Oregon State University Tanguay Lab 120 Hour Post-fertilization zebrafish Assay for Eye Malformation (AID 2283636);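 also: binary presence or absence of eye malformation scored by brightfield in 120 hpf larvae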
Method in brief: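 Dechorionated Tropical 5D zebrafish embryos, one per well from 6 hpf, static exposure to 120 hpf at 28C, 0.64% DMSO. Eye malformation scored present/absent by brightfield; dead embryos not scored.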

[2] = Tanguay_ZF_120hpf_SNOU_legacy: (Legacy) Oregon State University Tanguay Lab 120 Hour Post-fertilization zebrafish Assay for Snout Malformation (AID 2283637)
Method in brief: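 Dechorionated tropical 5D wild-type zebrafish embryos exposed statically from 6 to 120 hpf at 28C, one per well, in 0.64% DMSO. Snout malformation scored as present/absent by brightfield at 120 hpf; dead embryos not scored.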

[3] = Tanguay_ZF_120hpf_JAW_legacy: (Legacy) Oregon State University Tanguay Lab 120 Hour Post-fertilization zebrafish Assay for Jaw Malformation (AID 2283638);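 as to AC50: active means more embryos with jaw malformation than DMSO controls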
Method in brief: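 Wild-type 5D embryos, chorion removed at 4 hpf, dosed singly from 6 hpf; 28C static, sealed, foil-covered, to 120 hpf. Endpoint: jaw defect yes/no (brightfield); mortality excludes scoring.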

[4] = Tanguay_ZF_120hpf_OTIC_legacy: (Legacy) Oregon State University Tanguay Lab 120 Hour Post-fertilization zebrafish Assay for Otic Vesicle Malformation (AID 2283639)
Method in brief: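 Tropical 5D wild-type zebrafish embryos were exposed statically in sealed, foil-covered plates at 28C until 120 hpf, with 0.64% (vol/vol) DMSO final. Otic vesicle malformation was scored present/absent by brightfield microscopy, with DMSO as baseline.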

[5] = Tanguay_ZF_120hpf_PE_legacy: (Legacy) Oregon State University Tanguay Lab 120 Hour Post-fertilization zebrafish Assay for Pericardial Edema (AID 2283640);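 as to AC50: potency for increased incidence of pericardial edema versus DMSO baseline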
Method in brief: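 Zebrafish larvae are exposed from early development to 120 hpf at 28C, with 0.64% DMSO final. Each surviving larva receives a yes/no pericardial edema call by brightfield imaging, analysed relative to the DMSO baseline.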

[6] = Tanguay_ZF_120hpf_BRAI_legacy: (Legacy) Oregon State University Tanguay Lab 120 Hour Post-fertilization zebrafish Assay for Brain Malformation (AID 2283641)
Method in brief: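 Static exposure of staged wild-type embryos until 120 hpf, kept at 28C with light excluded and final DMSO of 0.64% (vol/vol). Presence or absence of brain malformation was noted under brightfield; mortality precluded scoring.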

[7] = Tanguay_ZF_120hpf_SOMI_legacy: (Legacy) Oregon State University Tanguay Lab 120 Hour Post-fertilization zebrafish Assay for Somite Malformation (AID 2283647)
Method in brief: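 Somitogenesis defects are recorded as binary calls in whole larvae at 120 hpf after continuous static chemical exposure starting at 6 hpf in dechorionated 5D embryos. DMSO serves as negative control and baseline.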

[8] = Tanguay_ZF_120hpf_PFIN_legacy: (Legacy) Oregon State University Tanguay Lab 120 Hour Post-fertilization zebrafish Assay for Pectoral Fin Malformation (AID 2283648);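 also: each larva judged yes or no for fin defect by brightfield with dead larvae skipped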
Method in brief: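 Dechorionated Tropical 5D wild-type zebrafish embryos, one per well, statically exposed from 6 to 120 hpf at 28C with 0.64% DMSO final. Pectoral fin malformation scored present/absent by brightfield at 120 hpf; not scored in dead embryos.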

[9] = Tanguay_ZF_120hpf_CFIN_legacy: (Legacy) Oregon State University Tanguay Lab 120 Hour Post-fertilization zebrafish Assay for Caudal Fin Malformation (AID 2283649)
Method in brief: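 Single dechorionated 5D wild-type embryos are dosed at 6 hpf (final DMSO 0.64%) and held statically at 28C. Caudal fin malformation is recorded as present or absent at 120 hpf under brightfield, excluding dead embryos.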

[10] = Tanguay_ZF_120hpf_PIG_legacy: (Legacy) Oregon State University Tanguay Lab 120 Hour Post-fertilization zebrafish Assay for Pigmentation Malformation (AID 2283650)
Method in brief: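 Dechorionated Tropical 5D wild-type embryos, one per well from 6 hpf, statically exposed at 28C in the dark until 120 hpf, 0.64% DMSO final. Pigmentation scored present/absent by brightfield microscopy; dead embryos not scored; fitted versus DMSO.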

[11] = Tanguay_ZF_120hpf_CIRC_legacy: (Legacy) Oregon State University Tanguay Lab 120 Hour Post-fertilization zebrafish Assay for Circulatory Malformation (AID 2283651)
Method in brief: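 Tropical 5D wild-type embryos, dechorionated with pronase at 4 hpf, were placed singly in wells at 6 hpf and exposed statically at 28C to 120 hpf (0.64% DMSO final). Circulatory malformation was scored present/absent by brightfield microscopy.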

[12] = Tanguay_ZF_120hpf_SWIM_legacy: (Legacy) Oregon State University Tanguay Lab 120 Hour Post-fertilization zebrafish Assay for Swim Bladder Malformation (AID 2283654);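 also: swim bladder malformation in each larva scored yes or no under brightfield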
Method in brief: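 Dechorionated wild-type Tropical 5D zebrafish embryos, one per well from 6 hpf, were statically exposed at 28C until 120 hpf in 0.64% DMSO. Swim bladder malformation scored as present/absent by brightfield microscopy; not scored in dead larvae.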

[13] = Tanguay_ZF_120hpf_NC_legacy: (Legacy) Oregon State University Tanguay Lab 120 Hour Post-fertilization zebrafish Assay for Notochord and Tail Malformation (AID 2283656)
Method in brief: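 Dechorionated 5D zebrafish, 1/well from 6 hpf; static exposure to 120 hpf, 28C, sealed, dark; final DMSO 0.64% v/v. NC scored binary (present/absent); dead embryos not scored. Fit vs DMSO baseline, gain direction.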

[14] = Tanguay_ZF_120hpf_TRUN_legacy: (Legacy) Oregon State University Tanguay Lab 120 Hour Post-fertilization zebrafish Assay for Truncated Body (AID 2283655)
Method in brief: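 Single dechorionated zebrafish embryos received test chemical from 6 hpf in 0.64% DMSO, kept at 28C. At 120 hpf, brightfield inspection noted any truncated body.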

[15] = tested on: Thyroperoxidase (TPO), gene 54314; assay: CCTE_Simmons_AUR_rTPO: CCTE's Amplex UltraRed Assay for Thyroperoxidase (TPO) Inhibition, Simmons Lab (AID 2283662);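 as to AC50: potency for loss of signal meaning inhibition of peroxidase activity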
Method in brief: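 Rat thyroid microsomes (5 ug protein) were incubated with test compound (8 concentrations, 5 nM–87.5 uM final, 0.5% DMSO), 25 uM Amplex UltraRed and 300 uM H2O2 in 200 mM phosphate buffer for 30 min at 37C in the dark; fluorescence read at 544/590 nm.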

[16] = CCTE_Simmons_CellTiterGLO_HEK293T: Viability Assessment in CCTE's Assays for Thyroperoxidase (TPO) Inhibition, Simmons Lab (AID 2283665)
Method in brief: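 HEK293T cells in DMEM with 1% FBS were dosed with 8 concentrations (5 nM–87.5 uM final, 0.5% DMSO) for 24 hr at 37C; ATP content was read by CellTiter-Glo luminescence, loss-of-signal versus DMSO, three biological replicates.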

[17] = read-out: kallikrein-3 (KLK3), KLK3 (gene 354); assay: LTEA_HepaRG_KLK3: Life Technologies and Expression Analysis (LTEA) Assay for kallikrein-3 (KLK3) using HepaRG (AID 2283652; active = hit-call score of the fitted dose curve at least 0.9, where 1 is the maximum; inactive = score below 0.9); settings: mRNA level, 48 h; actives raise or lower the signal
Method in brief: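 Differentiated human HepaRG cells in serum-free induction medium exposed 48 h in duplicate, eight-point half-log series from 100 uM in 0.5% DMSO. KLK3 mRNA by qRT-PCR, normalised to ACTB, GAPDH, POLR2A; bidirectional fit versus DMSO.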

[18] = read-out: solute carrier (SLC22A6), SLC22A6 (gene 9356); assay: LTEA_HepaRG_SLC22A6: Life Technologies and Expression Analysis (LTEA) Assay for solute carrier (SLC22A6) using HepaRG (AID 2283653; active = hit-call score of the fitted dose curve at least 0.9, where 1 is the maximum; inactive = score below 0.9); settings: mRNA level, 48 h; actives raise or lower the signal
Method in brief: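 Gene-expression endpoint in HepaRG hepatic cells: duplicate 8-point concentration-response, highest 100 uM, 48 h treatment in serum-free medium with 0.5% DMSO. SLC22A6 expression measured by qRT-PCR, normalised to ACTB/GAPDH/POLR2A.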

[19] = read-out: solute carrier (SLC10A1), SLC10A1 (gene 6554); assay: LTEA_HepaRG_SLC10A1: Life Technologies and Expression Analysis (LTEA) Assay for solute carrier (SLC10A1) using HepaRG (AID 2283657; active = hit-call score of the fitted dose curve at least 0.9, where 1 is the maximum; inactive = score below 0.9); settings: mRNA level, 48 h; actives raise or lower the signal
Method in brief: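 HepaRG cells (single lot) exposed 48 h in serum-free induction medium, 8-point half-log series from 100 uM top in 0.5% DMSO, duplicate. SLC10A1 mRNA by qRT-PCR normalised to ACTB, GAPDH, POLR2A; bidirectional fit versus DMSO.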

[20] = read-out: matrix metalloproteinase-1 (MMP1), MMP1 (gene 4312); assay: LTEA_HepaRG_MMP1: Life Technologies and Expression Analysis (LTEA) Assay for matrix metalloproteinase-1 (MMP1) using HepaRG (AID 2283658; active = hit-call score of the fitted dose curve at least 0.9, where 1 is the maximum; inactive = score below 0.9); settings: mRNA level, 48 h; actives raise or lower the signal
Method in brief: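 In this screen, human liver HepaRG cultures receive each chemical in duplicate for 48 h (top 100 uM, 0.5% DMSO). MMP1 expression is then quantified by TaqMan qRT-PCR with ACTB/GAPDH/POLR2A normalization.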

Measured: AC50

CCCC(=O)OCC
inactive: [1] | [2] | [3] | [4] | [5] | [6] | [7] | [8] | [9] | [10] | [11] | [12] | [13]

C1=CCCC=CCCC=CCC1
inactive: [1] | [2] | [3] | [4] | [5] | [6] | [7] | [8] | [9] | [10] | [11] | [12] | [14] | [13]

O=P(OC(CCl)CCl)(OC(CCl)CCl)OC(CCl)CCl
inactive: [11] | [13] | [15] | [16]
active: [1] 36.7 µM | [2] 25.9 µM | [3] 36.3 µM | [4] 34.7 µM | [5] 28.2 µM | [6] 31.7 µM | [7] 9.13 µM | [8] 40.3 µM | [9] 30 µM | [10] 33.9 µM | [12] 25.9 µM

COc1ccc(-n2nc(C(F)F)cc2-c2ccc(S(C)=O)cc2)cc1 (stereo unspecified)
inactive: [4] | [7] | [10] | [11] | [12] | [13]
active: [1] 51.6 µM | [2] 40.4 µM | [3] 46.7 µM | [5] 37.7 µM | [6] 40.4 µM | [8] 48.1 µM | [9] 12.8 µM

CCCCC(CC)COC(=O)c1ccc(C(=O)OCC(CC)CCCC)cc1 (stereo unspecified)
inactive: [1] | [2] | [3] | [4] | [5] | [6] | [7] | [8] | [9] | [10] | [11] | [12] | [14] | [13]

Cc1ccc(C)c(O)c1
inactive: [1] | [2] | [3] | [4] | [5] | [6] | [7] | [8] | [9] | [10] | [11] | [12] | [13]

CCCCC(CC)COC(=O)CCCCCCCCC(=O)OCC(CC)CCCC (stereo unspecified)
inactive: [1] | [2] | [3] | [4] | [5] | [6] | [7] | [8] | [9] | [10] | [11] | [12] | [13]

Cc1ccc(N)cc1O
active: [15] 1.18 µM
inactive: [1] | [2] | [3] | [4] | [5] | [6] | [7] | [8] | [9] | [10] | [11] | [12] | [13] | [16]

O=c1n(CC2CO2)c(=O)n(CC2CO2)c(=O)n1CC1CO1 (stereo unspecified)
active: [15] 21.1 µM
inactive: [1] | [2] | [3] | [4] | [5] | [6] | [7] | [8] | [9] | [10] | [11] | [12] | [14] | [13] | [16]

Cn1c(=O)c2c(ncn2C)n(C)c1=O
inactive: [1] | [2] | [3] | [4] | [5] | [6] | [7] | [8] | [9] | [10] | [11] | [12] | [13]

CNCc1ccc(NC(=O)c2c[nH]c3c2C(=O)CCC3)cc1
inactive: [1] | [2] | [3] | [4] | [5] | [6] | [7] | [8] | [9] | [10] | [11] | [12] | [14] | [13]

CC(C)CCCCCCOC(=O)c1ccc(C(=O)OCCCCCCC(C)C)c(C(=O)OCCCCCCC(C)C)c1
inactive: [1] | [2] | [3] | [4] | [5] | [6] | [7] | [8] | [9] | [10] | [11] | [17] | [18] | [12] | [13] | [19] | [20]

COCCOc1cc2cc(C(=O)NC3CCN(C(C)C)CC3)n(CC(=O)Nc3ccc(Cl)cn3)c2cn1
inactive: [1] | [2] | [3] | [4] | [5] | [6] | [7] | [8] | [9] | [10] | [11] | [12]

CC[C@H]1OC(=O)[C@H](C)[C@@H](O[C@H]2C[C@@](C)(OC)[C@@H](O)[C@H](C)O2)[C@H](C)[C@@H](O[C@@H]2O[C@H](C)C[C@H](N(C)C)[C@H]2O)[C@](C)(O)C[C@@H](C)C(=O)[C@H](C)[C@@H](O)[C@]1(C)O
inactive: [1] | [2] | [3] | [4] | [5] | [6] | [7] | [8] | [9] | [10] | [11] | [13]

CC[C@H](C)C(=O)O[C@H]1C[C@@H](C)C=C2C=C[C@H](C)[C@H](CC[C@@H]3C[C@@H](O)CC(=O)O3)[C@H]21
inactive: [1] | [2] | [3] | [4] | [5] | [7] | [8] | [9] | [10] | [11] | [12] | [14] | [13] | [16]
active: [15] 40.3 µM and 43.8 µM

CNS(=O)(=O)c1cc(C(=O)N2CCC(CCN3C4CCC3CC(n3c(C)nc5ccccc53)C4)(c3cccc(F)c3)CC2)c(Cl)cc1F (stereo unspecified)
inactive: [1] | [2] | [3] | [4] | [5] | [6] | [7] | [8] | [10] | [12] | [14] | [13]

O=C(O)c1cccc(Oc2ccccc2)c1
inactive: [1] | [2] | [3] | [4] | [5] | [6] | [8] | [9] | [10] | [11] | [18] | [12] | [14] | [19] | [20]
